Experiments:
Assay in all cases: PBM binding z-score (relative to random genomic background probes); higher = stronger binding; sequences stand for … in GC…GCGATTGACAGCGTAGAATGAAGG
[1] = test system: RARb homodimer (NR concentration 270 nM)
Outline: (§1)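 Probes were double-stranded and carried 34-nt variable regions with direct-repeat seeds, single-nucleotide variants, half-site ablations and random human genomic background sequences, printed on custom Agilent 4×180K protein-binding microarrays. Arrays were incubated 1 h with ligand-free nuclear receptor dimers in PBS pH 7.4, 2% milk, 0.02% Triton X-100, 1 mM DTT, 0.2 mg/mL BSA and 0.4 mg/ml salmon testes DNA. Antibodies against each partner (one per run) detected binding, and scanned fluorescence was regression-normalized. Binding z-scores use the random background probes as reference.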

[2] = test system: RARg:RXRa (NR concentration 270 nM, RXRa partner concentration 90 nM)
Outline: as §1

[3] = test system: RARg homodimer (NR concentration 270 nM)
Outline: as §1

[4] = test system: RXRa DBDmut IVT, anti-RXR (DBD mutation: RXRa K156A/R161A, NR concentration 90 nM)
Outline: as §1

[5] = test system: RXRa homodimer (NR concentration 180 nM)
Outline: as §1

[6] = test system: THRa:RXRa (NR concentration 90 nM, RXRa partner concentration 90 nM)
Outline: as §1

[7] = test system: THRa homodimer (NR concentration 90 nM)
Outline: as §1

[8] = test system: VDR homodimer (NR concentration 270 nM)
Outline: as §1

Sequence: GGTAGTTGGTCAGTAAAAGGTCACACACCGGTCG
- PBM binding z-score [1]: 5.4
- PBM binding z-score [2]: 5.49
- PBM binding z-score [3]: 4.84
- PBM binding z-score [4]: -0.0829
- PBM binding z-score [5]: 5.45
- PBM binding z-score [6]: 3.72
- PBM binding z-score [7]: 2.3
- PBM binding z-score [8]: 2.2

Sequence: ACAGACAGGTGAGTGATGGTAACTCAGCTGGACG
- PBM binding z-score [1]: -0.167
- PBM binding z-score [2]: 0.351
- PBM binding z-score [3]: 0.407
- PBM binding z-score [4]: -0.204
- PBM binding z-score [5]: 0.27
- PBM binding z-score [6]: -0.225
- PBM binding z-score [7]: -0.414
- PBM binding z-score [8]: -0.122

Sequence: CCTACTGGGCCAAGTTCATTGATCAGTCAAAGCA
- PBM binding z-score [1]: 1.71
- PBM binding z-score [2]: 1.45
- PBM binding z-score [3]: 1.09
- PBM binding z-score [4]: 2.37
- PBM binding z-score [5]: 0.409
- PBM binding z-score [6]: 0.994
- PBM binding z-score [7]: 0.294
- PBM binding z-score [8]: 4.4

Sequence: TCTATTAGCTGATTAGGGCAACCGAAACAGCGGA
- PBM binding z-score [1]: -0.0375
- PBM binding z-score [2]: 0.212
- PBM binding z-score [3]: 0.313
- PBM binding z-score [4]: 0.509
- PBM binding z-score [5]: 0.233
- PBM binding z-score [6]: 0.211
- PBM binding z-score [7]: -0.143
- PBM binding z-score [8]: -0.58

Sequence: CGAACTAGGTCATTGAGAGGACAGTGAATAGTAA
- PBM binding z-score [1]: 3.22
- PBM binding z-score [2]: 5.93
- PBM binding z-score [3]: 4.96
- PBM binding z-score [4]: 2.07
- PBM binding z-score [5]: 3.22
- PBM binding z-score [6]: 3.42
- PBM binding z-score [7]: 1.08
- PBM binding z-score [8]: 1.56

Sequence: CCGACTGTGGCAGAAAGGTTACCATACCATCCGG
- PBM binding z-score [1]: 1.82
- PBM binding z-score [2]: 1.02
- PBM binding z-score [3]: 0.761
- PBM binding z-score [4]: -0.111
- PBM binding z-score [5]: 1.47
- PBM binding z-score [6]: 0.958
- PBM binding z-score [7]: -0.0743
- PBM binding z-score [8]: -0.259

Sequence: CGTCCAAGGTCAAAGGTCAGTGATGAGATGACGG
- PBM binding z-score [1]: 5.76
- PBM binding z-score [2]: 8.67
- PBM binding z-score [3]: 7.8
- PBM binding z-score [4]: 3.72
- PBM binding z-score [5]: 10.1
- PBM binding z-score [6]: 4.87
- PBM binding z-score [7]: 3.03
- PBM binding z-score [8]: 4.03

Sequence: GCTTGTAGAACAAGGTTAAGAAAGACTAAGCTAA
- PBM binding z-score [1]: -0.00172
- PBM binding z-score [2]: 0.534
- PBM binding z-score [3]: 0.188
- PBM binding z-score [4]: -0.0592
- PBM binding z-score [5]: 0.633
- PBM binding z-score [6]: 0.947
- PBM binding z-score [7]: -0.592
- PBM binding z-score [8]: -0.315

Sequence: ATCTCTAGGTAAGACTCAGTTCAGTTAAGAACGC
- PBM binding z-score [1]: 0.724
- PBM binding z-score [2]: 0.306
- PBM binding z-score [3]: 0.466
- PBM binding z-score [4]: 0.735
- PBM binding z-score [5]: -0.175
- PBM binding z-score [6]: 1.44
- PBM binding z-score [7]: 0.728
- PBM binding z-score [8]: 1.6

Sequence: GCTTACGGGTCAATGGTTATAGCATGAATAGAAT
- PBM binding z-score [1]: 2.28
- PBM binding z-score [2]: 4.02
- PBM binding z-score [3]: 3.9
- PBM binding z-score [4]: 1.65
- PBM binding z-score [5]: 4.17
- PBM binding z-score [6]: 1.87
- PBM binding z-score [7]: -0.17
- PBM binding z-score [8]: 0.787

Sequence: CCGACTGGGGCAAGGTTTCCATAACGCACAGCCA
- PBM binding z-score [1]: 0.28
- PBM binding z-score [2]: 0.112
- PBM binding z-score [3]: 0.326
- PBM binding z-score [4]: -0.561
- PBM binding z-score [5]: -0.0639
- PBM binding z-score [6]: -0.0993
- PBM binding z-score [7]: -0.3
- PBM binding z-score [8]: -0.47

Sequence: CGTCCAAGGTCCAGGTCAGTGAAAGAGACTCGAA
- PBM binding z-score [1]: 2.38
- PBM binding z-score [2]: 1.4
- PBM binding z-score [3]: 1.92
- PBM binding z-score [4]: 0.467
- PBM binding z-score [5]: 0.732
- PBM binding z-score [6]: 2.22
- PBM binding z-score [7]: 1.67
- PBM binding z-score [8]: 0.482

Sequence: TGTCAAAGTTCAAAGGTAACGAAAGTATCCACAC
- PBM binding z-score [1]: 3.89
- PBM binding z-score [2]: 6.36
- PBM binding z-score [3]: 6.02
- PBM binding z-score [4]: 4.4
- PBM binding z-score [5]: 7.81
- PBM binding z-score [6]: 2.97
- PBM binding z-score [7]: 0.0782
- PBM binding z-score [8]: 4.73

Sequence: ACAGACAGGTGAGTGAAGGTAACTGAGCTGGACG
- PBM binding z-score [1]: 0.0356
- PBM binding z-score [2]: 0.592
- PBM binding z-score [3]: 0.479
- PBM binding z-score [4]: -0.622
- PBM binding z-score [5]: 0.511
- PBM binding z-score [6]: 1.75
- PBM binding z-score [7]: -0.353
- PBM binding z-score [8]: -0.218

Sequence: CCTTACGGATCACTCCAGGTTATAGCATCGGAGT
- PBM binding z-score [1]: 0.563
- PBM binding z-score [2]: 0.297
- PBM binding z-score [3]: 0.583
- PBM binding z-score [4]: 0.552
- PBM binding z-score [5]: 0.224
- PBM binding z-score [6]: 3.06
- PBM binding z-score [7]: 0.842
- PBM binding z-score [8]: 0.677

Sequence: ATCTCTAGGTAACAAGATCAGTGAAAGAGAGGAC
- PBM binding z-score [1]: 0.262
- PBM binding z-score [2]: 0.574
- PBM binding z-score [3]: 0.868
- PBM binding z-score [4]: -0.259
- PBM binding z-score [5]: 0.265
- PBM binding z-score [6]: 0.927
- PBM binding z-score [7]: 0.466
- PBM binding z-score [8]: 0.364

Sequence: CCGACTGGGGCAGAAAGGTTACCGTACCATCCGG
- PBM binding z-score [1]: 2.49
- PBM binding z-score [2]: 1.52
- PBM binding z-score [3]: 1.28
- PBM binding z-score [4]: -0.805
- PBM binding z-score [5]: 1.84
- PBM binding z-score [6]: 1.18
- PBM binding z-score [7]: -0.556
- PBM binding z-score [8]: -0.155

Sequence: TCGAGTAGGTTACCAATGGGGCATCCAGCTTTCT
- PBM binding z-score [1]: 0.918
- PBM binding z-score [2]: 1.39
- PBM binding z-score [3]: 0.452
- PBM binding z-score [4]: -0.00896
- PBM binding z-score [5]: 0.647
- PBM binding z-score [6]: -0.146
- PBM binding z-score [7]: -0.638
- PBM binding z-score [8]: -0.823

Sequence: CCGACTGGGGCAAGGTTACCATCACGCACAGCCA
- PBM binding z-score [1]: 1.61
- PBM binding z-score [2]: 1.08
- PBM binding z-score [3]: 1.33
- PBM binding z-score [4]: -0.402
- PBM binding z-score [5]: 1.18
- PBM binding z-score [6]: 1.22
- PBM binding z-score [7]: 0.274
- PBM binding z-score [8]: -0.0347

Sequence: TCATATAGGTAATACAGGTTAAAGTCGGCATCTA
- PBM binding z-score [1]: 0.936
- PBM binding z-score [2]: 0.979
- PBM binding z-score [3]: 0.696
- PBM binding z-score [4]: 2.04
- PBM binding z-score [5]: 1.63
- PBM binding z-score [6]: 1.35
- PBM binding z-score [7]: 0.204
- PBM binding z-score [8]: 0.629

Sequence: TCTGCTAGGTCTACGATGGTCAGCTAATCTGCTA
- PBM binding z-score [1]: -0.552
- PBM binding z-score [2]: -0.506
- PBM binding z-score [3]: -0.409
- PBM binding z-score [4]: 0.00299
- PBM binding z-score [5]: -0.775
- PBM binding z-score [6]: -1.43
- PBM binding z-score [7]: -1.26
- PBM binding z-score [8]: -1.28

Sequence: CGTCCAATGTCATAGGAGGTCAGTGAAGACAGAT
- PBM binding z-score [1]: 3.62
- PBM binding z-score [2]: 3
- PBM binding z-score [3]: 3.4
- PBM binding z-score [4]: 0.694
- PBM binding z-score [5]: 2.17
- PBM binding z-score [6]: 4.28
- PBM binding z-score [7]: 0.745
- PBM binding z-score [8]: 1.64

Sequence: TCATAGAGGTAATACAGGTGAAAGTCGGCATCTA
- PBM binding z-score [1]: 0.233
- PBM binding z-score [2]: 0.441
- PBM binding z-score [3]: 0.488
- PBM binding z-score [4]: 1.01
- PBM binding z-score [5]: 1.16
- PBM binding z-score [6]: 1.4
- PBM binding z-score [7]: -0.345
- PBM binding z-score [8]: 0.0318

Sequence: AGTCAAAGTTCAGGCCGAGGTAACGTAAAGCACG
- PBM binding z-score [1]: 3.34
- PBM binding z-score [2]: 5.07
- PBM binding z-score [3]: 4.99
- PBM binding z-score [4]: 3.1
- PBM binding z-score [5]: 2.85
- PBM binding z-score [6]: 3.78
- PBM binding z-score [7]: 1.3
- PBM binding z-score [8]: 2.53

Sequence: TGAATGAGGTTATAGGATCAGGGAACGTTGCAAA
- PBM binding z-score [1]: 0.349
- PBM binding z-score [2]: 1.53
- PBM binding z-score [3]: 0.884
- PBM binding z-score [4]: 0.852
- PBM binding z-score [5]: 2.42
- PBM binding z-score [6]: 2.12
- PBM binding z-score [7]: 0.489
- PBM binding z-score [8]: 0.329

Sequence: ACTATTAGTTGACTTAGGGCAAACGATACGACGC
- PBM binding z-score [1]: 0.722
- PBM binding z-score [2]: 0.773
- PBM binding z-score [3]: 1.08
- PBM binding z-score [4]: 0.703
- PBM binding z-score [5]: 0.56
- PBM binding z-score [6]: 1.24
- PBM binding z-score [7]: 0.149
- PBM binding z-score [8]: -0.123

Sequence: ACTTACGGGTCAACGAGGTTATAGCTCGCGTATA
- PBM binding z-score [1]: 3.51
- PBM binding z-score [2]: 5.67
- PBM binding z-score [3]: 5
- PBM binding z-score [4]: 2.85
- PBM binding z-score [5]: 5.91
- PBM binding z-score [6]: 4.18
- PBM binding z-score [7]: 1.02
- PBM binding z-score [8]: 3.7

Sequence: GCTAGCAGGCCATTTGGGTCACCCAATGACGGGC
- PBM binding z-score [1]: 2.08
- PBM binding z-score [2]: 1.52
- PBM binding z-score [3]: 1.58
- PBM binding z-score [4]: -0.734
- PBM binding z-score [5]: 1.16
- PBM binding z-score [6]: 2.19
- PBM binding z-score [7]: 0.834
- PBM binding z-score [8]: 0.435

Sequence: CCTTACGGGTCACGAGGTTACAGCACGACGAGCG
- PBM binding z-score [1]: 4.03
- PBM binding z-score [2]: 6.15
- PBM binding z-score [3]: 5.42
- PBM binding z-score [4]: 1.87
- PBM binding z-score [5]: 7.09
- PBM binding z-score [6]: 4.16
- PBM binding z-score [7]: 1.69
- PBM binding z-score [8]: 1.89

Source: the supplement of paper PMC6555819
